This passage reports Percent Effect results from ChEMBL document CHEMBL3988442, “University of Dundee, Small-Polar-MMV Screening Library” (2021).

Common to all, as to design: scale not given: direction of the effect not stated beside the values
Test [1] deals with Protein translocase subunit SecA (Escherichia coli (strain K12)) (UniProt P10408). Kind of test: Assay to Identify E. coli SecA ATPase Inhibitors. The format is functional. To be noted: 30 µM.
Test [2] addresses T1, Ubiquitin-activating enzyme e1, putative (Leishmania donovani (strain BPK282A1)) (UniProt E9BSI1).
T1 sequence (whole entry): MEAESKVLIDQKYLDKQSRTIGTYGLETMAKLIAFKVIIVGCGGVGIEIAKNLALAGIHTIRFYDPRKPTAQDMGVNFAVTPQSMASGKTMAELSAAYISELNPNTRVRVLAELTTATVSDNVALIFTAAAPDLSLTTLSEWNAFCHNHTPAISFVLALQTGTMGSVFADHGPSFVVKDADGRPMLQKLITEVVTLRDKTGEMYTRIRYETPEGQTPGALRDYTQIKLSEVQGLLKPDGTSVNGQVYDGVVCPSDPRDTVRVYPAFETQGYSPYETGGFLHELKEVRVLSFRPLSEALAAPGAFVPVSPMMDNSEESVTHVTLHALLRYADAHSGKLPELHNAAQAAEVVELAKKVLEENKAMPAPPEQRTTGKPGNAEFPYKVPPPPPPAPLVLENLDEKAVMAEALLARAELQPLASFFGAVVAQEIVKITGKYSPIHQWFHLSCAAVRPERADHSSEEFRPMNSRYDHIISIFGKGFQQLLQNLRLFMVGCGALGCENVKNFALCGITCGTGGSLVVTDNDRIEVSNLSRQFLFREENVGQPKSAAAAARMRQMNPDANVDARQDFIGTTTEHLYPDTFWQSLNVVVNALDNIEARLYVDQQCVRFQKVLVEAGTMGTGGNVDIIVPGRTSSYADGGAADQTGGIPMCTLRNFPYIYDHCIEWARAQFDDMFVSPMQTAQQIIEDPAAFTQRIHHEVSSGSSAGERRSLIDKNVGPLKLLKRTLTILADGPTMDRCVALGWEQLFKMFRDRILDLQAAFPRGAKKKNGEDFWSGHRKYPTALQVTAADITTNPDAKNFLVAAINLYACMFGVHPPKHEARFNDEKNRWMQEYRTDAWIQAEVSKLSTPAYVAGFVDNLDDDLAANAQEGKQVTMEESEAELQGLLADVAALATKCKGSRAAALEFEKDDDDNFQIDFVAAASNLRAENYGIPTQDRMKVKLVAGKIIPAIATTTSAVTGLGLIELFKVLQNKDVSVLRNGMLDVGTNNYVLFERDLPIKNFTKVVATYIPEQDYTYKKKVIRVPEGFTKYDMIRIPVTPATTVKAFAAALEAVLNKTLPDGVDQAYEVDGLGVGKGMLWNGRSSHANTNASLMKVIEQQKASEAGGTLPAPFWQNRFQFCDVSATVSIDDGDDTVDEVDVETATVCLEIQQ
Nature of the test: Leishmania donovani Ubiquitin Activating Enzyme (LdE1). It is filed as functional. To be noted: 30 µM.

The target of test [3] is AMP-activated protein kinase, AMPK (Homo sapiens) (UniProt P54646+O43741+P54619+Q9UGJ0+Q9Y478+Q13131+Q9UGI9). Nature of the test: AMP-dependent Kinase enzyme assay. An in vitro enzyme assay that detects ADP turnover that is directly proportional to AMPK activity. This uses naive AMPK that is activated during the assay with MK-8722. The format is functional. The note with it: 30 µM.

Test [4] has as its target Sialic acid-binding Ig-like lectin 9 (Homo sapiens) (UniProt Q9Y336). Nature of the test: Hs-Siglec9 ALPHAscreen SOP 20170721. The note with it: 10 µM. On the technique in general: In Alpha technology, singlet oxygen from a donor bead excites a nearby acceptor bead.
The test system of a further test is Trypanosoma cruzi. Kind of test: Trypanosoma cruzi phosphomannomutase and mannose-1-phosphate guanylyltransferase assay. It is filed as functional. The note with it: 10 µM.
Test [5] deals with T2, Arginase-2, mitochondrial (Homo sapiens) (UniProt P78540).
T2 sequence (whole entry): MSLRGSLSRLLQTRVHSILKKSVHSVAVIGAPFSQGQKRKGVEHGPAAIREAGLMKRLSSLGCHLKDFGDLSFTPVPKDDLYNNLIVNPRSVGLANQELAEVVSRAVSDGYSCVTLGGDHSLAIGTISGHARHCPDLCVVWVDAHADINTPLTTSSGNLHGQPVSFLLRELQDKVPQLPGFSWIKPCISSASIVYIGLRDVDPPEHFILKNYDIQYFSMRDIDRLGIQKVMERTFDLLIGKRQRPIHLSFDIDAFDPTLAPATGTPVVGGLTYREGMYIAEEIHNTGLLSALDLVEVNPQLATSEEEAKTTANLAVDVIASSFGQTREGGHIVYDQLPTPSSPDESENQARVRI
Nature of the test: in vitro enzyme assay to detect the production of urea directly proportional to the activity of Arginase II. Further: in the data most compounds retested in dose-response had high values. The note with it: 33.3 µM. The format is functional.

For test [6], the target named is T3, Proteasome subunit beta (Trypanosoma cruzi) (UniProt O96673).
T3 sequence (whole entry): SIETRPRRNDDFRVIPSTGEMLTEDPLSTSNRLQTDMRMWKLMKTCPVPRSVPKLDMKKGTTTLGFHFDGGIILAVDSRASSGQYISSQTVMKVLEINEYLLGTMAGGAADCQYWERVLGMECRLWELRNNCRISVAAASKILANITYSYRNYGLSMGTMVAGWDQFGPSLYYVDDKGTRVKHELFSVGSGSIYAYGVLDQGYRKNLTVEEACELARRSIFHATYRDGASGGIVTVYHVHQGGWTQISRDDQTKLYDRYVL
Nature of the test: Trypanosoma cruzi proteasome chymotrypsin-like activity (TcProtChymo) assay. Further: in the data most compounds retested in dose-response had high values. It is filed as functional. The note with it: 9.37 µM.

Another test is filed under the species Homo sapiens. Nature of the test: To identify inhibition of the IFN signalling (Jak-Stat) pathway via expression of an eGFP reporter gene under the control of an IFN-stimulated response element (ISRE) containing MxA promoter. To be noted: 30 µM. The format is functional. In general terms: Reporter assays use an easily measured gene product as a stand-in for the process of interest.

Test [7] deals with T4, Tyrosyl-tRNA synthetase, putative (Trypanosoma cruzi (strain CL Brener)) (UniProt Q4DSP6).
T4 sequence (whole entry): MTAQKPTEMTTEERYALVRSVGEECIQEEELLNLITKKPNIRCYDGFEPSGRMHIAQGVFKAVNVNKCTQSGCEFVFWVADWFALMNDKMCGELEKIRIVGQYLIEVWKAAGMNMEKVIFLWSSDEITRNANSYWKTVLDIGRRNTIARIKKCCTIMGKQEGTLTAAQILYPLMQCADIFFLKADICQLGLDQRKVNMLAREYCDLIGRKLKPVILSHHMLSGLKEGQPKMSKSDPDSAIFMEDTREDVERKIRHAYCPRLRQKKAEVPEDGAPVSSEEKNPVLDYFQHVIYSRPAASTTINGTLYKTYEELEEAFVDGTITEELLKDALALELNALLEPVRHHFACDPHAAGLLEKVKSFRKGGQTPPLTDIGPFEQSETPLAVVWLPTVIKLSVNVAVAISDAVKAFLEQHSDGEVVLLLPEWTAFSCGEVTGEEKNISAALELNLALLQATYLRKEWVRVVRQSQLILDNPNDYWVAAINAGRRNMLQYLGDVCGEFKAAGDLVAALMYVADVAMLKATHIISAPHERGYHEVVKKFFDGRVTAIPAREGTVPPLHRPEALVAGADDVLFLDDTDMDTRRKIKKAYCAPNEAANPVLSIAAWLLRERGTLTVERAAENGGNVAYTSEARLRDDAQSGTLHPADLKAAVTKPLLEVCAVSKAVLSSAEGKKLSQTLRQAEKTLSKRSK
Kind of test: Trypanosoma cruzi tyrosyl tRNA synthetase (TcYRS) _High Tyrosine SOP. Further: in the data most compounds retested in dose-response had high values. It is filed as functional. To be noted: 30 µM.

For test [8], the target named is T4, Tyrosyl-tRNA synthetase, putative (Trypanosoma cruzi (strain CL Brener)). Kind of test: Trypanosoma cruzi tyrosyl tRNA synthetase (TcYRS) SOP. It is filed as functional. To be noted: 30 µM.
Test [9] deals with Chromo domain-containing protein 1 (Saccharomyces cerevisiae (strain ATCC 204508 / S288c) (Baker's yeast)) (UniProt P32657). Nature of the test: ScCHD-1 Enzyme Inhibition Assay. Further: in the data most compounds retested in dose-response had high values. The format is functional. The note with it: 30 µM.
Chain of Chromo domain-containing protein 1 (Saccharomyces cerevisiae (strain ATCC 204508 / S288c) (Baker's yeast)) (P32657 whole entry, the tested form may be a part): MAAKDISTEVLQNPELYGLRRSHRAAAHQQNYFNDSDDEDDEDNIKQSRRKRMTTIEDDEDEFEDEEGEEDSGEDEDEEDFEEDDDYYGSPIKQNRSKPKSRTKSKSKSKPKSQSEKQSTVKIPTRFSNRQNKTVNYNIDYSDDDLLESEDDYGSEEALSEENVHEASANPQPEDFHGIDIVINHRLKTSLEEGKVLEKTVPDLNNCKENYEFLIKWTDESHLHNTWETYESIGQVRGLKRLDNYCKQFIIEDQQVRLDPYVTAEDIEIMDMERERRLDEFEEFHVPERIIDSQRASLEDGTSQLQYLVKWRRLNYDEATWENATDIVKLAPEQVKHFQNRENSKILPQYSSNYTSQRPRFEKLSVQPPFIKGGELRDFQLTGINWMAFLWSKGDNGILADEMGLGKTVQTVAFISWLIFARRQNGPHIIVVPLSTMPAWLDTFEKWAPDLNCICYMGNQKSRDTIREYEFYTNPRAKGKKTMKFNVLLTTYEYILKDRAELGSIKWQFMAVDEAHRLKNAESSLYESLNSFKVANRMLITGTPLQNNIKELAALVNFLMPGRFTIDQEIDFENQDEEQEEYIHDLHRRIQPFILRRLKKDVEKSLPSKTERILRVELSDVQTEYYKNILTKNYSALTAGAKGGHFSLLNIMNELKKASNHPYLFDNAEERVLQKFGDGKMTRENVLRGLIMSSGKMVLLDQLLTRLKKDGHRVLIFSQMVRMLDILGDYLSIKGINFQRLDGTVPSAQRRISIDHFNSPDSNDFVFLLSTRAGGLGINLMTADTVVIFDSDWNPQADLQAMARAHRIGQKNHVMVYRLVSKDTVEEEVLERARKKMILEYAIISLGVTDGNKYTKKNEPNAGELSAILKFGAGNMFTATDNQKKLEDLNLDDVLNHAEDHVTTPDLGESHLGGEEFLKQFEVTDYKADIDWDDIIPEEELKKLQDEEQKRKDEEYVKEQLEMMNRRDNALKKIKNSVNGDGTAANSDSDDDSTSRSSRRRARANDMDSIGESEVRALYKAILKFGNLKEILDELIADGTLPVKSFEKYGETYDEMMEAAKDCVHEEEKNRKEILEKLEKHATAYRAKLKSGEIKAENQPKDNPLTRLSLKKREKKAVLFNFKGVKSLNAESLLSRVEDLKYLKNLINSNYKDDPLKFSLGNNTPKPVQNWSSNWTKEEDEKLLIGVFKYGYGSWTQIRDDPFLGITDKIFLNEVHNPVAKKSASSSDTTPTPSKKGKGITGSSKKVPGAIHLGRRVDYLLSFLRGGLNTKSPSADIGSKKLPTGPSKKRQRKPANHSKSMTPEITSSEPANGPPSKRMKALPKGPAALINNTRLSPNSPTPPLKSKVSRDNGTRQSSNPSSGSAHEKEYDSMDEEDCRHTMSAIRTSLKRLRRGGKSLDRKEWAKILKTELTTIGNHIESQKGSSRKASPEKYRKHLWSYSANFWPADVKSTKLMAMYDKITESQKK

For some of these results: Entries with a potency or affinity are not part of this list.

Chain of Sialic acid-binding Ig-like lectin 9 (Homo sapiens) (Q9Y336 whole entry): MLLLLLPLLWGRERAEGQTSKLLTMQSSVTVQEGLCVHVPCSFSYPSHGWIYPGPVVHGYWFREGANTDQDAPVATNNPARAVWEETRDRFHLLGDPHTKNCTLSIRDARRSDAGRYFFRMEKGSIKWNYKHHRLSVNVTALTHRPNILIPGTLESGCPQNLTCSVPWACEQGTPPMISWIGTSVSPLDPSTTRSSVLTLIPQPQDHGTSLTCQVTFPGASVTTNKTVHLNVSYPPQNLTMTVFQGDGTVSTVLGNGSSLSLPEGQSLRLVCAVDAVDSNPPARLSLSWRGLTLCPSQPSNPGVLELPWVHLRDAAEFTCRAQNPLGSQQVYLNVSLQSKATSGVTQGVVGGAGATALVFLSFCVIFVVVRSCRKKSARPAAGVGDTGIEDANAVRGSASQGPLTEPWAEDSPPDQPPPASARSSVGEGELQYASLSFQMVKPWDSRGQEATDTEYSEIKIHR
Chain of Protein translocase subunit SecA (Escherichia coli (strain K12)) (P10408 whole entry): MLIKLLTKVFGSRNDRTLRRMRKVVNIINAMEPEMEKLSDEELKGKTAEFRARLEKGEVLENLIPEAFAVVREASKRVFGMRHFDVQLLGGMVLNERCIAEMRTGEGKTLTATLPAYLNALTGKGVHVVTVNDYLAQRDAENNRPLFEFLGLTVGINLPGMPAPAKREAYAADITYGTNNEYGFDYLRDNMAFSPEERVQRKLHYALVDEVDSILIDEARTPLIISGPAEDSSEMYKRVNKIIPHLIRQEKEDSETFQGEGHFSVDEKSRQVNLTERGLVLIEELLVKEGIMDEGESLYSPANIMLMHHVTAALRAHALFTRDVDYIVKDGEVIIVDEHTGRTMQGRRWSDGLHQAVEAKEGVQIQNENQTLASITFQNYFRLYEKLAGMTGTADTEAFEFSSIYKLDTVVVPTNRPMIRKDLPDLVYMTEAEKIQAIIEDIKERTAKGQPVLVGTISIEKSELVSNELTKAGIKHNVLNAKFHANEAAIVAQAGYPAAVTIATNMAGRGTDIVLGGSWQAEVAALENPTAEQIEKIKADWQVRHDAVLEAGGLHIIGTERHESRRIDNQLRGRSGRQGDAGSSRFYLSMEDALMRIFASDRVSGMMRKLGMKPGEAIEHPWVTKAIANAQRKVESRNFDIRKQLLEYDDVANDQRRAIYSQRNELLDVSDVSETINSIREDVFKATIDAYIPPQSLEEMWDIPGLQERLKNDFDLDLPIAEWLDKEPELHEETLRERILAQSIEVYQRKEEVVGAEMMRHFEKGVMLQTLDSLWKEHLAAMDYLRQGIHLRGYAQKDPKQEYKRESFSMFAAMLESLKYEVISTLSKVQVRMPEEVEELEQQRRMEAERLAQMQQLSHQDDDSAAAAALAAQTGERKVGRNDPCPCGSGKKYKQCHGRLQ

Take `CC(C)OCCC(=O)N(C)CCCc1cc(-c2ccccc2)no1`: the Percent Effect in [1] is 2.05%; in test [2], 18.9%; in [3] it was 5.99%; in [4], -0.12%; in the test on Trypanosoma cruzi, -8.08%; in [5], -1.66%. In addition, the Percent Effect in [6] was 13.3%; in the test listed under Homo sapiens, 22%; in [7], -1.98%; in test [8], 3.66%; in test [9], -5.36%.

For `COCCCN(C)C1CCCN(Cc2noc(C)n2)C1` (stereo unspecified), the Percent Effect in test [1] is -1.35%; in [2] it was 2.7%; in [3], -5.43%; in [4], 12.9%; in the test on Trypanosoma cruzi it was 4.18%; in test [5] it was -0.554%. Further, the Percent Effect in test [6] is -3.05%; in the test listed under Homo sapiens, 11.9%; in test [7], 3.96%; in test [8], 15.8%; in [9] it was -1.13%.

Regarding `Cc1ncsc1C(=O)NCCOc1ncc(Cl)cc1Cl`, the Percent Effect in test [1] is -6.27%; in test [2] it was 5.41%; in [3], 1.84%; in [4] it was 0.223%; in the test with Trypanosoma cruzi it was 0.977%; in test [5], 4.17%. For the same compound, the Percent Effect in [6] is 11.1%; in the test filed under Homo sapiens it was 25.4%; in test [7], 10.9%; in test [8] it was 11%; in test [9], -5.96%.

Turning to `Cc1n[nH]c(C2CN(CC(=O)NCCc3ccsc3)CCO2)n1` (stereo unspecified), the Percent Effect in [1] was -1.63%; in [2], 5.48%; in [3] it was -9.76%; in test [4], 0.305%; in the test on Trypanosoma cruzi it was -3.13%; in test [5], -0.455%. Besides, the Percent Effect was 20.2% in [6]; 8.08% in the test filed under Homo sapiens; 4.3% in [7]; 15% in test [8]; -13.8% in test [9].

On to `Cc1cccnc1NC(=O)CSc1ccc2c(c1)OCCO2`, for which the Percent Effect in [1] was -3.38%; in test [2], -4.17%; in [3], -2.48%; in test [4], -6.94%; with Trypanosoma cruzi it was -2.04%; in [5], -1.77%. Moreover, the Percent Effect was 8.42% in test [6]; 7.78% in the test listed under Homo sapiens; 0% in [7]; -2.56% in test [8]; -2.02% in [9].

For the compound `CC(=O)N1CCOCC2(CCN(Cc3ccc(C)s3)CC2)C1`, the Percent Effect in [1] is -3.46%; in test [2], 10.7%; in [3] it was -5.5%; in [4], -0.245%; in the test on Trypanosoma cruzi, 6.37%; in test [5], -51.8%. Also, the Percent Effect is 2.91% in test [6]; -1.39% in the test listed under Homo sapiens; 4.17% in test [7]; 5% in [8]; -7.22% in test [9].

Turning to `N#Cc1cc(NC(=O)C2CC=CC2)ccc1N1CCC(O)CC1`, the Percent Effect in test [1] was -3.63%; in test [2], 2.7%; in [3], -2.38%; in test [4], 4.36%; in the test with Trypanosoma cruzi it was -0.193%; in test [5] it was 1.91%. Further, the Percent Effect in test [6] was 7.41%; in the test listed under Homo sapiens it was 0.178%; in [7], 2.65%; in [8], 7.32%; in [9], -2.26%.

Turning to `CC(C)c1n[nH]c(C2CN(C(=O)c3csnn3)CCO2)n1` (stereo unspecified), the Percent Effect in [1] was -2.56%; in test [2] it was -7.89%; in [3], -6.16%; in test [4], 6.92%; in the test on Trypanosoma cruzi, 4.58%; in test [5], 1.08%. Moreover, the Percent Effect in test [6] was 0.592%; in the test filed under Homo sapiens, -2.95%; in test [7], 3.45%; in [8], 6.17%; in test [9] it was -3.21%.

With `CCS(=O)(=O)c1ccccc1N1CCC(NC(C)=O)CC1`, the Percent Effect is -2.22% in [1]; 21.6% in [2]; -1.79% in [3]; 2.67% in test [4]; -5.11% in the test with Trypanosoma cruzi; -4.25% in test [5]. The Percent Effect in test [6] was -19.4%; in the test filed under Homo sapiens it was 11.3%; in test [7], 6.93%; in test [8], 13.4%; in test [9], 0.794%.

Turning to `COCCc1noc(CNCC2CCCN2c2cccnn2)n1` (stereo unspecified), the Percent Effect in [1] was -4.29%; in [2] it was 18.2%; in test [3] it was -3.94%; in test [4] it was -5.52%; in the test with Trypanosoma cruzi, 4.41%; in test [5], -5.68%. In addition, the Percent Effect in test [6] was 20.8%; in the test listed under Homo sapiens, 2.37%; in [7], 10.5%; in test [8] it was 32.9%; in [9] it was -23.1%.

Turning to `CCC(C)NC(=O)c1ccccc1-n1cnnn1` (stereo unspecified), the Percent Effect in [1] is -6.55%; in test [2] it was 5.33%; in test [3], 0.166%; in test [4], 2.83%; in the test with Trypanosoma cruzi it was -0.292%; in test [5], 5.21%. Besides, the Percent Effect is 12.2% in test [6]; 3.8% in the test filed under Homo sapiens; 9.29% in [7]; 16.1% in test [8]; -6.11% in test [9].
